From PubChem BioAssay (Tox21) come the findings set out here.

Structures are written as SMILES. Records with an inconclusive call do not appear. A call without a number means that no potency is given here. Active and inactive are the calls of the source. Calls come from the whole dose curve; as a rule, active = well fitted cell-killing curve with a large enough effect in the repeat runs; inconclusive = weak or mixed curves, or effect the other way; inactive = flat fitted curve, though single readings scatter.
Potency is the fitted concentration of half-maximal effect.

The assay in a line: qHTS assay to identify small molecule antagonists of the estrogen receptor alpha (ER-alpha) signaling pathway using the BG1 cell line in the presence of 0.1 nM 17-beta-estradiol - cell viability counter screen (AID 1259241). Note: nearly all actives have a fitted effect of over 40% in size. The conditions noted are these: VM7Luc4E2 (BG1) viability, CellTiter-Fluor protease, 22 h, 0.1 nM estradiol agonist added; series mostly up to 92.4 µM. The text has this: National Center for Advancing Translational Sciences [NCATS]
NIH Chemical Genomics Center [NCGC]
U.S. Environmental Protection Agency [EPA]
National Institutes of Environmental Health Sciences [NIEHS]
National Toxicology Program [NTP]
U.S. Food and Drug Administration [FDA]
Estrogen receptor (ER), a member of the nuclear hormone receptor plays an important role in development, metabolic homeostasis and reproduction. Two subtypes of ER, ER-alpha and ER-beta, have similar expression patterns with some uniqueness in both types. Endocrine disrupting chemicals (EDCs) and their interactions with steroid hormone receptors like ER causes disruption of normal endocrine function. Therefore, it is important to understand the effect of environmental chemicals in ER signaling pathway. For identifying ER antagonists, VM7Luc4E2 cell line was used to screen against Tox21 compound libraries.
VM7Luc4E2 cell line (provided by Denison MS, University of California) endogenously express full-length ER-alpha and is stably transfected with a plasmid containing four estrogen responsive elements (ERE) upstream of a luciferase reporter gene. The current screening for identification of ER-alpha inhibitors against Tox21 compound libraries used lower concentration (0.1 nM) of 17beta-Estradiol as a stimulator. The cytotoxicity of the Tox21 compound libraries against VM7Luc4E2 cell line was tested by measuring live-cell protease activity using CellTiter-Fluor assay in the same wells.
Tox21 Assay Protocol Summary:
VM7Luc4E2 cells were cultured in phenol red free assay medium containing 10% charcoal stripped FBS for 5 days prior to the assay. The cells were dispensed at 4,000 cells/well in 4 uL of assay medium into white wall/solid-bottom 1536-well plates (Corning Life Sciences, Corning, NY) using a Multidrop Combi (ThermoFisher Scientific, Waltham, MA) dispenser. After the assay plates were incubated at 37C and 5% CO2 for 24 hr, 23 nL of compounds dissolved in DMSO, positive controls or DMSO only was transferred to the assay plates by a Pintool station (Kalypsys, San Diego, CA). The transfer of compounds was followed by the addition of 1 uL of 0.1 nM (final concentration) agonist (17beta-Estradiol)/assay medium using a Flying Reagent Dispenser (FRD, Aurora Discovery, San Diego, CA). The plates were incubated at 37C and 5% CO2 for 22 hr. For cytotoxicity assay, 1 uL of CellTiter-Fluor reagent (Promega Corporation, Madison, WI) was added to each well using the FRD and after 30 min incubation at 37C and 5% CO2, The fluorescence intensity was measured using ViewLux plate reader (PerkinElmer, Shelton, CT).
For the compound `CS(=O)(=O)c1ccc(C(=O)C2C(=O)CCCC2=O)c([N+](=O)[O-])c1`, the Potency result is “inactive”.

Regarding `COc1ccc(OC)c(C=O)c1`, the Potency entry is “inactive”.

In the case of `CC(C)CCCCCOC(=O)c1ccccc1C(=O)OCCCCCC(C)C`, the Potency result is “inactive”.

As for `COc1ccc(OC)c(CC(C)N)c1` (stereo not given), the Potency result was “inactive”.

On to `O=C/C(Cl)=C(/Cl)C(=O)O`, for which the Potency result is “inactive”.

Regarding `Oc1cc(Cl)c(Cl)c(Cl)c1`, the Potency entry was “inactive”.

As for `CC(=O)C(Cl)(Cl)Cl`, the Potency is 20.9 µM (active).

In the case of `CC(C)OC(=S)S`, the Potency result is “inactive”.

For the compound `C[C@@H]1CC[C@@]2(OC1)O[C@H]1[C@@H](O)[C@H]3[C@@H]4CC[C@H]5C[C@@H](O[C@@H]6O[C@H](CO)[C@H](O[C@@H]7O[C@H](CO)[C@@H](O)[C@H](O[C@@H]8OC[C@@H](O)[C@H](O)[C@H]8O)[C@H]7O[C@@H]7O[C@H](CO)[C@@H](O)[C@H](O[C@@H]8O[C@H](CO)[C@@H](O)[C@H](O)[C@H]8O)[C@H]7O)[C@H](O)[C@H]6O)[C@H](O)C[C@]5(C)[C@H]4CC[C@]3(C)[C@H]1[C@@H]2C`, the Potency is 29 µM (active).

With `CCOP(=O)(NC(C)C)Oc1ccc(SC)c(C)c1` (stereo not given), the Potency result was “inactive”.

For `O=C1C=CC(=O)c2ccccc21`, the Potency is 19.3 µM (active).

Take `CCCCCCCCCBr`: the Potency entry was “inactive”.

Consider `CCOc1cc(C(C)(C)C)ccc1C1COC(c2c(F)cccc2F)=N1` (stereo not given), for which the Potency result was “inactive”.

On to `CCC[CH2][Sn]([CH2]CCC)([CH2]CCC)[O]C(=O)c1ccccc1`, for which the Potency was 21.7 µM (active).

As to `NC(=O)CCl`, the Potency result was “inactive”.

On to `O=C(O)c1cc[c]([Hg][Cl])cc1`, for which the Potency result is “inactive”.

In the case of `N#C/C=C/C#N`, the Potency result was “inactive”.

Take `CN(CCCC(=O)c1cccnc1)N=O`: the Potency result is “inactive”.

Turning to `CC(=O)c1ccc(-c2ccccc2)cc1`, the Potency result is “inactive”.

Turning to `O=[N+]([O-])c1cc(Cl)ccc1Cl`, the Potency entry was “inactive”.

For `NC(=O)c1ccc(N)nc1`, the Potency result was “inactive”.

With `COP(N)(=S)OC`, the Potency result was “inactive”.

As to `CCN(CC)C(=S)[S-].CCN(CC)C(=S)[S-].[Zn+2]`, the Potency was 1.92 µM (active).

`N#CCc1ccc(Cl)cc1`: the Potency result was “inactive”.

With `CC(C)Oc1cccc(NC(=O)c2ccccc2C(F)(F)F)c1`, the Potency entry was “inactive”.

For the compound `C=CCOC(N)=O`, the Potency entry is “inactive”.

As to `CNC(C)Cc1ccc2c(c1)OCO2` (stereo not given), the Potency entry is “inactive”.

For the compound `S=C(SSC(=S)N1CCCCC1)N1CCCCC1`, the Potency result was “inactive”.

Regarding `Oc1c(Br)c(Br)c(Br)c(Br)c1Br`, the Potency entry is “inactive”.

Consider `C=CC(=O)OCCCCOC(=O)C=C`, for which the Potency entry is “inactive”.

For the compound `CC(O)C#N` (stereo not given), the Potency result was “inactive”.

As to `CC(C)(COCC1CO1)COCC1CO1` (stereo not given), the Potency result is “inactive”.

With `Cc1cc(SCc2sc(-c3ccc(C(F)(F)F)c(F)c3)nc2C)ccc1OCC(=O)O`, the Potency result was “inactive”.

For `CCCCCCCCCCCCCCCC[N+](C)(C)C`, the Potency entry was “inactive”.

For `COc1cccc(C(=O)CCN[C@@H](C)[C@H](O)c2ccccc2)c1`, the Potency entry was “inactive”.

Regarding `Brc1c(Br)c(Br)c(Oc2c(Br)c(Br)c(Br)c(Br)c2Br)c(Br)c1Br`, the activity change, negative = cytotoxicity was 5.06% [at 19 µM] (inactive).

In the case of `C[C@@H](Oc1ccc(Cl)cc1Cl)C(=O)O`, the Potency result is “inactive”.

As to `N#CCCC(Br)(C#N)CBr` (stereo not given), the Potency result was “inactive”.

On to `CCOP(=S)(OCC)SCS(=O)(=O)CC`, for which the Potency result is “inactive”.

With `CC(=O)[O-].[Tl+]`, the Potency result is “inactive”.
